In the library only some 10% were active in any assay of this set; here they are far more common.
PNC assembly inh: inhibitors of perinucleolar compartment assembly; PC3M PTB-GFP, PNC prevalence imaging, 16 h; hits give low values; activity change (PNC), negative = inhibition, % at 10 µM; actives 3.1% (n = 140,000); AID 2417;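 active = readout at or below -70, meaning at least 70% loss of cells showing the perinucleolar compartment, a nuclear body marking cancer cells; inconclusive = readout between -30 and a set limit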;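 note: plate controls were DMSO wells for no effect and camptothecin positive control wells for full effect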
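Read-out is percentage of cells bearing a perinucleolar compartment, from automated 20x imaging of fixed, Hoechst-stained PC3M PTB-GFP cells. Cells were seeded 4 h, then exposed 16 h to compound (23 nl of library stock) in duplicate plates.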
ALDH1A1 inh: blocks purified human ALDH1A1 activity; P00352; Purified ALDH1A1, NADH fluorescence, propionaldehyde substrate; Potency, µM (series often up to 75.3 µM), inactives show at the top dose activity, negative = inhibition, most hits filed as inhibitors; actives 7.3% (n = 220,000); AID 1030;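 note: potency is the fitted concentration of half-maximal effect; plate controls were no enzyme wells and a reference inhibitor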
LMNA splice mod: modulators of lamin A splicing. HeLa LMNA splicing GFP/RFP minigene ratio, 48 h. Potency, µM (series often up to 46.1 µM), without a hit: top-dose ratio change, negative = inhibition, actives largely listed as inhibitors. actives 0.01% (n = 200,000); active = well fitted inhibition curve with a large enough effect in the signal ratio, with a control signal flat, not every such curve was filed as active; inconclusive = small, poorly fitted or top-dose-only effect, or effect the other way, or a change in a side signal; the % refers to the signal ratio; note: potency is the fitted concentration of half-maximal effect
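S3 HeLa cells stably expressing lamin A-EGFP splicing minigene plus DsRed2, 600 cells/well, 48 h compound exposure at 37C. Laser-scanning cytometry; analysed as GFP (500-530 nm)/RFP (575-640 nm) total intensity ratio; 0.5% DMSO vehicle.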
HPGD block: HPGD (human) dehydrogenase inhibition | P15428 | purified HPGD, NADH fluorescence kinetic, PGE2 substrate | Potency, µM, without a hit: at the top dose activity change, negative = inhibition, actives largely listed as inhibitors | actives 4.3% (n = 150,000) | AID 894; note: potency is the fitted concentration of half-maximal effect
Target sequence (P15428 whole entry, looked up): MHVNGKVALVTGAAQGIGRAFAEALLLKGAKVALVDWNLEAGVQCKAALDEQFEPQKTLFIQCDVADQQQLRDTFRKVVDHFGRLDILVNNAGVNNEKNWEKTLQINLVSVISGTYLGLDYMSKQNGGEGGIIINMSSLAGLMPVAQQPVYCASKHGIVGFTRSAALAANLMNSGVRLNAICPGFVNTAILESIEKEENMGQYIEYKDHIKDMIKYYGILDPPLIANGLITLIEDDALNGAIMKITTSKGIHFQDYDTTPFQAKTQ
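20 nM HPGD preincubated 15 min at room temperature with compound in 50 mM Tris-HCl pH 8, 0.01% Tween 20. Started with 1 mM NAD+ and 30 uM prostaglandin E2; NADH fluorescence (360/450 nm) read 5 times over 30-s intervals, last minus first.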
KinaseGlo FLuc: Kinase-Glo luciferase inhibition (counter-screen) | Potency, µM (series often up to 38.3 µM), for inactives: top-dose activity change, negative = inhibition, hits mostly inhibitors | actives 0.28% (n = 200,000) | Kinase-Glo luciferase, ATP luminescence, 8 min; active = well fitted inhibition curve with a large enough effect; inconclusive = small, poorly fitted or top-dose-only effect; note: potency is the fitted concentration of half-maximal effect; nearly all actives have a fitted effect of over 60% in size
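Compounds were added to a substrate mix at pH 7.2 (50 mM imidazole, 10 uM ATP, within the enzyme's linear range), followed by Kinase-Glo detection reagent; luminescence was measured after 8 minutes at ambient temperature.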
IMPase cell inh: IMPase inhibition in cells. inhibition (IP1 accumulation), % at 46.1 µM. P97697. CHO-M1 cells, IP1 accumulation, HTRF TR-FRET ratio. 120,000 tested, under 10 active; active = well fitted curve in the direction sought with a large enough effect in the signal ratio, not every such curve was filed as active; inconclusive = small, poorly fitted or top-dose-only effect, or a change in a side signal; inactive = no such curve, though single readings can be large or run the other way; the % refers to the signal ratio;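 note: cells stimulated with carbachol in lithium chloride buffer; plate controls were DMSO basal wells for no effect and reference inhibitor wells for full effect; higher means more IMPase inhibition seen as more IP1 and lower FRET ratio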
Target sequence (P97697 whole entry, looked up): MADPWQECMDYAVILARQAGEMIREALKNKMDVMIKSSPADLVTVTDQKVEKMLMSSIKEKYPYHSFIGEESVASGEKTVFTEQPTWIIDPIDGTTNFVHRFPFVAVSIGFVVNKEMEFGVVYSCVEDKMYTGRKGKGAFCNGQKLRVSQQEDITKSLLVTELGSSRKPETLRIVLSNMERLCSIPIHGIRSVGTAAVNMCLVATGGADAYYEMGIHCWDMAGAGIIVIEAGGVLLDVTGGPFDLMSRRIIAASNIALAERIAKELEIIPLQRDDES
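Measured: the HTRF emission ratio (665/620 nm) plus the 620 nm donor channel, each fitted to the Hill equation to give AC50. Cells were CHO-M1 given compounds up to 46 uM and a 30 min carbachol stimulation at 37C.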
Active calls of the source: *; ? = inconclusive; nt = no result given; ! = not active in a repeat; [ ] = dose if it differs, or a comment. Unless noted, calls come from the whole dose curve; as a rule, active = well fitted inhibition curve with a large enough effect (not every such curve was filed as active); inconclusive = small, poorly fitted or top-dose-only effect, or another doubt; inactive = no such curve, though single readings can be large or run the other way. Unless noted, % is set by controls: 0 for no effect and ±100 for the full control effect.

SMILES | PNC assembly inh | ALDH1A1 inh | LMNA splice mod | HPGD block | KinaseGlo FLuc | IMPase cell inh
COc1ccc(C(=O)N/N=C/c2ccc(OC)c(OS(=O)(=O)c3ccccc3)c2)cc1 | -11 | 10µM* | ? | -13% | -1% | nt
CCCCCCCC[N+](CCCCCCCC)(CCCCCCCC)CCCCCCCC | nt | ? | nt | 1% | nt | nt
C=CCSC1=N/C(=C\c2cc(OCC)c(OC(C)=O)c([N+](=O)[O-])c2)C(=O)S1 | -116* | 0% | 8% | 6.3µM* | ? | nt
CC(C)CCn1c(SCc2ccc(Cl)cc2)nc2c1c(=O)[nH]c(=O)n2C | -6 | 11µM* | ? | 25µM* | -2% | 2
NC(=S)Cc1nc(-c2ccccc2)cs1 | -15 | 3.2µM* | ? | -17% | -5% | nt
Cc1ccc(S(=O)(=O)NCC(c2ccc(N(C)C)cc2)N2CCCC2)cc1 (stereo not given) | nt | nt | -19%[46 µM] | nt | nt | nt
CC1(C)C2CC[C@@]1(C)C(=O)C2 | nt | 3% | nt | -2% | -2% | nt
COc1ccc(Cn2nnnc2C(c2ccccc2Cl)N2CCC(C(N)=O)CC2)cc1 (stereo not given) | -27 | -1% | 9% | -16% | 0% | 6
COc1ccc(OCC(=O)NC2CC(=O)N(c3cccc(OC)c3)C2)cc1 (stereo not given) | nt | nt | -2%[46 µM] | nt | nt | nt
COc1ccc2nc(SCC(=O)Nc3ccc(S(=O)(=O)Nc4onc(C)c4C)cc3)[nH]c2c1 | -16 | ? | -6% | 18µM* | 8% | 0
CC(C)CC(=O)NC(=S)Nc1ccc(NC(=O)c2cccs2)cc1 | 34 | ? | -4% | 7.9µM* | -6% | 9
O=C([C@H](Cc1ccccc1)NS(=O)(=O)c1ccc(Cl)cc1)N1CC[C@@]2(O)CCCC[C@H]2C1 | -16 | ? | 2%[0.0737 µM] | 4% | 3% | -1
CC(=O)Nc1ccc(S(=O)(=O)NCc2cccnc2)cc1 | 9 | 5% | 6% | -3% | -1% | nt
CCC(=O)NC(c1ccc(OC)cc1)c1cc(Cl)c2cccnc2c1O (stereo not given) | nt | 4% | nt | nt | -2% | nt
N#Cc1cn(-c2ccccc2)nc1C(=O)c1ccccc1 | 41 | -9% | -5% | -10% | -2% | 9
CC1(C)OC2CC3C4CC(F)C5=CC(=O)C=C[C@@]5(C)[C@@]4(F)C(O)C[C@@]3(C)[C@]2(C(=O)CO)O1 (stereo not given in full) | nt | 0% | nt | -4% | -5% | nt
COC(=O)CSc1nc2c(c(-c3ccco3)c1C#N)CCCC2 | 27 | 13µM* | -1% | 13µM* | 8% | -10
COc1cc(C2NC(=O)NC(C)=C2C(=O)Nc2cc(C)cc(C)c2)ccc1O (stereo not given) | nt | nt | nt | nt | nt | -1
C=CCOC(=O)N[C@H](c1ccccc1)C(C(C)=O)C(C)=O | nt | 5% | nt | -20% | 5% | nt
N#CC1=C(SCC(=O)NC23CC4CC(CC(C4)C2)C3)NC(=O)C(C#N)C12CCCCC2 (stereo not given) | 346 | 1.1µM* | ? | -22% | 2% | 14
C[C@]12CC[C@@H]3c4ccc(O)cc4CC[C@H]3[C@@H]1C[C@H](O)C2O (stereo not given in full) | nt | nt | 2% | nt | nt | nt
CC(C)OC(=S)N/C(=N\S(=O)(=O)c1ccccc1)c1ccccc1 | 35 | 11µM* | -5% | ? | 2% | -1
CNc1ccc(Cl)nn1 | nt | -1% | nt | nt | -5% | nt
O=C(Nc1ccc2c(c1)CCC2)C1CCCO1 (stereo not given) | 10 | 14% | -7% | 18µM* | -3% | -5
COc1cc(OC)c(NC(=O)Nc2c(C)n(C)n(-c3ccccc3)c2=O)cc1Cl | nt | nt | nt | nt | nt | 13
SMILES | PNC assembly inh | ALDH1A1 inh | LMNA splice mod | HPGD block | KinaseGlo FLuc | IMPase cell inh
CCN(CC)CCNC(=O)c1c(O)c2cc(OC)c(OC)cc2[nH]c1=O | -119* | ? | -10% | -28% | 2% | -2
COC(=O)c1ccc(C(NC(=O)OCc2ccccc2)/C(C)=C/[C@@H](C)C(=O)N[C@@H](CO)Cc2ccccc2)cc1 (stereo not given in full) | nt | ? | nt | -13% | 1% | nt
N=c1scc(-c2ccccc2)n1/N=C/c1ccco1 | 43 | 22µM* | -3% | -27% | -8% | -11
Cc1cc(C)cc(N(CCC(=O)O)S(=O)(=O)c2ccc(Cl)cc2)c1 | ? | 9% | 4% | 3% | -1% | -1
CN(Cc1ccco1)c1nc(-c2ccccc2C(F)(F)F)nc2ccccc12 | nt | 4% | 15% | nt | nt | nt
O=c1c2c(nc3n1CCCCC3)-c1ccccc1CC21CCCC1 | 0 | 0.63µM* | ? | -14% | 5% | 16
CCOC(=O)/C(C#N)=C1\C=CN(C)C(C)=N1 | -100* | -4% | 4% | -16% | 1% | 0
COC(=O)c1ccccc1OCCOCCOc1cccc2cccnc12 | ? | ? | -8% | -13% | -2% | nt
CCCc1nnc(SCc2ccc(OCC)cc2)n1N | -18 | -1% | -8% | 28µM* | 0% | -5
CCCNC(=O)Cn1c(=O)n(CC2CCC(C(=O)NC)CC2)c(=O)c2sccc21 (stereo not given) | nt | nt | -6%[46 µM] | nt | nt | nt
CCNc1ncc2ncc(=O)n(C3CC3)c2n1 | nt | ? | 17% | nt | nt | nt
S=P(N1CC1)(N1CC1)N1CC1 | nt | -4% | ? | 10µM* | -6% | nt
CCCC(=O)C1=C(c2ccccc2)C(C#N)(C#N)C(C#N)=C1N | 1 | ? | 10% | 1.4µM* | -3% | 5
Cc1cc(C)c(S(=O)(=O)N(C)CC(=O)N2CCCCC2)c(C)c1 | -16 | -14% | -1% | ? | -8% | ?
COc1cccc(Nc2nc(C)cc(C)c2C#N)c1 | -100* | 5% | -18% | -22% | 0% | 1
O=C(CSc1ccccc1)Nc1nccs1 | nt | 12% | 3%[46 µM] | nt | 2% | nt
Cc1ccc(C)c(C(=O)COc2ccc(C)nc2[N+](=O)[O-])c1 | ? | 1.6µM* | ? | -16% | 0% | -2
OC1CCC2Cc3ccccc3N=C12 (stereo not given) | nt | -9% | nt | -5% | 3% | 2
COc1ccc2c(c1)CCC1=C2NC(=S)NC1c1ccc(N(C)C)cc1 (stereo not given) | nt | 2.8µM* | ? | nt | -4% | nt
O=C1[C@H]2[C@H]3[C@H](O)[C@H](O)C/C(=N/OC[C@@H](O)COCc4ccco4)[C@H]3CC[C@@H]2C(=O)N1Cc1ccccc1 | nt | 1%[13.5 µM] | nt | nt | nt | nt
CCOc1cc(/C=N/O)cc(Br)c1OCC(=O)NCc1ccccc1 | -20 | ? | ? | 18µM* | 2% | nt
O=C(CSc1nnc(-c2ccco2)n1Cc1ccccc1)NCc1ccccc1 | 200 | -4% | -3% | -19% | 3% | 3
Cc1ccc(-c2cc(-c3ccccc3)[nH]c(=S)c2C#N)cc1 | 25 | ? | -4% | -11% | 3% | -9[1.84 µM]
Cc1ccc(CN(C(=O)c2ccc([N+](=O)[O-])cc2)c2ccccn2)cc1 | nt | nt | -5%[46 µM] | nt | nt | nt
Cc1ccc(NC(=O)c2cc(NC(=O)C3CC=CCC3C(=O)O)ccc2N2CCOCC2)cc1 (stereo not given) | ? | 13µM* | 0% | -10% | 2% | 6
C[C@@H](Cc1ccccc1)Nc1ncnc2c1ncn2[C@@H]1O[C@@H](CO)[C@H](O)[C@@H]1O | nt | nt | nt | nt | nt | 0
Cc1nc(NC2CCCCC2)c2nc(-c3ccccc3)n(CCN3CCCC3)c2n1 | nt | ? | nt | ? | -1% | nt

Screening data (PubChem)
